PubChem BioAssay (EPA / NIEHS)
Activity calls are given as the source filed them. How the source made its calls: active means hit-call score of the fitted dose curve at least 0.9, where 1 is the maximum; inactive means score below 0.9.

Experiments:
[1] = read-out: TIMP metallopeptidase inhibitor 1 (TIMP1), TIMP1 (gene 7076); assay: BSK_hDFCGF_TIMP1: BioMAP Diversity Plus: hDFCGF Assay for TIMP metallopeptidase inhibitor 1 (TIMP1) Biomarker Activity (AID 2283062); conditions: primary human foreskin fibroblasts; actives raise or lower the signal
In short: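 Human foreskin fibroblast primary cultures dosed for 24 h; secreted/surface TIMP-1 quantified by ELISA. Bidirectional curve fitting against DMSO baseline; cytotoxicity tracked in parallel cultures by SRB total-protein staining.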

[2] = read-out: Monokine induced gamma interferon (MIG), CXCL9 (gene 4283); assay: BSK_hDFCGF_MIG: BioMAP Diversity Plus: hDFCGF Assay for Monokine induced gamma interferon (MIG) Biomarker Activity (AID 2283063); conditions: primary human foreskin fibroblasts; actives raise or lower the signal
In short: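 MIG/CXCL9 measured by ELISA 24 h after dosing primary human skin fibroblasts. Activity fitted in both directions against DMSO controls. Cytotoxicity was checked in parallel cultures by SRB staining read at 560 nm.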

[3] = read-out: Matrix Metallopeptidase 1 (MMP1), MMP1 (gene 4312); assay: BSK_hDFCGF_MMP1: BioMAP Diversity Plus: hDFCGF Assay for Matrix Metallopeptidase 1 (MMP1) Biomarker Activity (AID 2283064); conditions: primary human foreskin fibroblasts; actives raise or lower the signal
In short: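 hDFCGF primary fibroblasts (human foreskin); chemical added; 24 h; MMP1 by ELISA; bidirectional fit vs DMSO.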

[4] = read-out: Intercellular Adhesion Molecule 1 (ICAM1), ICAM1 (gene 3383); assay: BSK_KF3CT_ICAM1: BioMAP Diversity Plus: KF3CT Assay for Intercellular Adhesion Molecule 1 (ICAM1) Biomarker Activity (AID 2283067); conditions: primary human keratinocytes with fibroblasts; actives raise or lower the signal
In short: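 Human keratinocyte–foreskin fibroblast co-culture was treated for 24 h. Cell-surface ICAM-1 was quantified by ELISA, fitted bidirectionally relative to DMSO. Cytotoxicity was checked in parallel cultures by SRB total-protein staining.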

[5] = read-out: Interferon-gamma inducible Protein 10 (IP10), CXCL10 (gene 3627); assay: BSK_KF3CT_IP10: BioMAP Diversity Plus: KF3CT Assay for Interferon-gamma inducible Protein 10 (IP10) Biomarker Activity (AID 2283068); conditions: primary human keratinocytes with fibroblasts; actives raise or lower the signal
In short: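 Human keratinocyte plus foreskin fibroblast primary co-culture exposed to test chemical for 24 h; IP-10 measured by ELISA. Concentration-response fitted bidirectionally against DMSO control as baseline.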

[6] = BSK_KF3CT_SRB: Viability Assessment in the BioMAP Diversity Plus: KF3CT Assay (AID 2283069); conditions: primary human keratinocytes with fibroblasts;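 further: total protein by sulforhodamine B staining as a cytotoxicity measure; fitted for both signal gain and loss against DMSO baseline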
In short: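 Keratinocytes co-cultured with foreskin fibroblasts (human primary); chemical added, 24 h; fix 10% TCA, stain 0.1% SRB, A560. Bidirectional fit vs DMSO.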

[7] = read-out: Interleukin-1 alpha (IL1a), IL1A (gene 3552); assay: BSK_KF3CT_IL1a: BioMAP Diversity Plus: KF3CT Assay for Interleukin-1 alpha (IL1a) Biomarker Activity (AID 2283070); conditions: primary human keratinocytes with fibroblasts; actives raise or lower the signal
In short: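 Chemicals were dosed onto co-cultured human keratinocytes and foreskin fibroblasts, IL-1a was quantified by ELISA at 24 h, and activity was fitted in both directions relative to DMSO controls.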

[8] = read-out: TIMP metallopeptidase inhibitor 2 (TIMP2), TIMP2 (gene 7077); assay: BSK_KF3CT_TIMP2: BioMAP Diversity Plus: KF3CT Assay for TIMP metallopeptidase inhibitor 2 (TIMP2) Biomarker Activity (AID 2283071); conditions: primary human keratinocytes with fibroblasts; actives raise or lower the signal
In short: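 Co-culture of human primary keratinocytes and foreskin fibroblasts, measured 24 h after chemical dosing. TIMP-2 quantified by ELISA and fitted in both directions relative to DMSO. Cytotoxicity checked in parallel cultures by SRB total-protein staining.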

[9] = read-out: Transforming growth factor beta 1 (TGFb1), TGFB1 (gene 7040); assay: BSK_KF3CT_TGFb1: BioMAP Diversity Plus: KF3CT Assay for Transforming growth factor beta 1 (TGFb1) Biomarker Activity (AID 2283072); conditions: primary human keratinocytes with fibroblasts; actives raise or lower the signal
In short: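 Human keratinocyte/foreskin fibroblast co-culture; TGF-b1 measured by ELISA 24 h after dosing, fitted bidirectionally versus DMSO. Cytotoxicity checked in parallel cultures by total protein (SRB staining, 560 nm).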

[10] = read-out: C-C motif chemokine 2 (Homo sapiens) (UniProt P13500); assay: BSK_KF3CT_MCP1: BioMAP Diversity Plus: KF3CT Assay for Monocyte Chemoattractant Protein 1 (MCP1/CCL2) Biomarker Activity (AID 2283073); conditions: primary human keratinocytes with fibroblasts; actives raise or lower the signal
In short: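 Human keratinocyte–foreskin fibroblast co-culture; MCP-1 measured by ELISA 24 h after dosing. Bidirectional fit vs DMSO; cytotoxicity tracked by SRB total protein in parallel cultures.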

[11] = read-out: Matrix Metallopeptidase 9 (MMP9), MMP9 (gene 4318); assay: BSK_KF3CT_MMP9: BioMAP Diversity Plus: KF3CT Assay for Matrix Metallopeptidase 9 (MMP9) Biomarker Activity (AID 2283074); conditions: primary human keratinocytes with fibroblasts; actives raise or lower the signal
In short: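 Human keratinocyte/foreskin fibroblast co-culture; compound added; 24 h; MMP-9 by ELISA; bidirectional fit vs DMSO baseline.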

[12] = read-out: urokinase plasminogen activator (uPA), PLAU (gene 5328); assay: BSK_KF3CT_uPA: BioMAP Diversity Plus: KF3CT Assay for urokinase plasminogen activator (uPA) Biomarker Activity (AID 2283075); conditions: primary human keratinocytes with fibroblasts; actives raise or lower the signal
In short: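 ELISA readout of uPA, analyzed for signal gain or loss relative to DMSO, from a human primary keratinocyte–foreskin fibroblast co-culture measured 24 h after chemical treatment.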

CD40, CD40 (gene 958) = assay: BSK_LPS_CD40: BioMAP Diversity Plus: LPS Assay for CD40 Biomarker Activity (AID 2283076); conditions: primary human HUVEC with PBMC; actives raise or lower the signal
In short: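 HUVEC plus PBMC co-culture stimulated with LPS; CD40 quantified by ELISA 24 h after compound dosing. Fitting was bidirectional relative to DMSO. SRB staining of parallel cultures flagged overt cytotoxicity.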

[13] = read-out: E-selectin (Homo sapiens) (UniProt P16581); assay: BSK_LPS_Eselectin: BioMAP Diversity Plus: LPS Assay for Eselectin Biomarker Activity (AID 2283077); conditions: primary human HUVEC with PBMC; actives raise or lower the signal
In short: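 Human umbilical vein endothelial cells co-cultured with PBMC under LPS stimulation; cell-surface E-selectin measured by ELISA 24 h after dosing. Change in either direction versus DMSO, with SRB total-protein staining in parallel cultures for cytotoxicity.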

[14] = read-out: Interleukin-8 (IL8), CXCL8 (gene 3576); assay: BSK_LPS_IL8: BioMAP Diversity Plus: LPS Assay for Interleukin-8 (IL8) Biomarker Activity (AID 2283078); conditions: primary human HUVEC with PBMC; actives raise or lower the signal
In short: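 Human umbilical vein endothelial cells co-cultured with PBMC, LPS-stimulated, exposed to compound for 24 h. IL-8 quantified by ELISA; fitted in both directions against DMSO, with SRB total-protein staining of parallel cultures for cytotoxicity.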

[15] = BSK_LPS_SRB: Viability Assessment in the BioMAP Diversity Plus: LPS Assay (AID 2283079); conditions: primary human HUVEC with PBMC;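 further: total protein by sulforhodamine B absorbance as a cytotoxicity measure; measured one day after compound addition; fitted in both directions against DMSO so loss or gain of signal counts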
In short: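 Co-culture of human umbilical vein endothelial cells and PBMC, read 24 h after dosing. Total protein by 0.1% SRB staining after 10% TCA fixation, absorbance at 560 nm; bidirectional fit against DMSO.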

[16] = read-out: Interleukin-1 alpha (IL1a), IL1A (gene 3552); assay: BSK_LPS_IL1a: BioMAP Diversity Plus: LPS Assay for Interleukin-1 alpha (IL1a) Biomarker Activity (AID 2283080); conditions: primary human HUVEC with PBMC; actives raise or lower the signal
In short: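 Human umbilical vein endothelial cells co-cultured with PBMC and stimulated with LPS; IL-1a measured by ELISA 24 h after dosing. Bidirectional fitting against DMSO; cytotoxicity checked by SRB staining in parallel cultures.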

[17] = read-out: Monocyte Chemoattractant Protein-1 (MCP1), CCL2 (gene 6347); assay: BSK_LPS_MCP1: BioMAP Diversity Plus: LPS Assay for Monocyte Chemoattractant Protein-1 (MCP1) Biomarker Activity (AID 2283081); conditions: primary human HUVEC with PBMC; actives raise or lower the signal
In short: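 Human umbilical vein endothelial cells co-cultured with PBMC, LPS-stimulated; secreted MCP-1 measured by ELISA 24 h after compound addition. Bidirectional curve fitting against DMSO baseline; SRB total-protein staining in parallel cultures for cytotoxicity.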

[18] = read-out: Plasminogen activator inhibitor-1 (PAI1), SERPINE1 (gene 5054); assay: BSK_hDFCGF_PAI1: BioMAP Diversity Plus: hDFCGF Assay for Plasminogen activator inhibitor-1 (PAI1) Biomarker Activity (AID 2283066); conditions: primary human foreskin fibroblasts; actives raise or lower the signal
In short: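 Human foreskin fibroblast primary cells, 24 h chemical exposure; PAI-1 measured by ELISA. Bidirectional fitting relative to DMSO; parallel cultures stained with SRB for total protein to flag overt cytotoxicity.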

Measured: outcome

E-selectin (Homo sapiens), sequence (P16581 whole entry, looked up): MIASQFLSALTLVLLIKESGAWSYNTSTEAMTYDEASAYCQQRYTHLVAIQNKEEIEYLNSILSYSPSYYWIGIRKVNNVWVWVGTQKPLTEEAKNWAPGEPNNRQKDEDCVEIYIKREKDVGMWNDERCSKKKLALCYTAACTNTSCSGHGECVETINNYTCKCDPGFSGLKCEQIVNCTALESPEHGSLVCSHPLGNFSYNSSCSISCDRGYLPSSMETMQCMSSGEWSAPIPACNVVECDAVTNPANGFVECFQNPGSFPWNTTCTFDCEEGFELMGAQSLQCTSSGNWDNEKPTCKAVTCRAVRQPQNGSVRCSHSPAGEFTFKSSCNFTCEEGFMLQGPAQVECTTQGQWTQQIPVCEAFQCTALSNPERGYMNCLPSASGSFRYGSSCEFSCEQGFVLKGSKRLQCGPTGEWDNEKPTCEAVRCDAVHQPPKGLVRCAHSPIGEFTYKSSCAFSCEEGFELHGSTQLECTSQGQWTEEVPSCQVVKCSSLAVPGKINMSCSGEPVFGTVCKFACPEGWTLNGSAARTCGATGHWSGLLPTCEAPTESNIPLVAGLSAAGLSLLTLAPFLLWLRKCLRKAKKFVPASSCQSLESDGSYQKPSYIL

ClCCOCCCl
inactive: [1] | [2] | [3] | [4] | [5] | [6] | [7] | [8] | [9] | [10] | [11] | [12] | CD40, CD40 (gene 958) | [13] | [14] | [15] | [16] | [17]

CCN(CC)CCO
inactive: [1] | [2] | [3] | [4] | [5] | [6] | [7] | [8] | [9] | [10] | [11] | [12] | CD40, CD40 (gene 958) | [13] | [14] | [15] | [16] | [17]

c1ccc(N=Nc2ccccc2)cc1
inactive: [1] | [2] | [3] | [18] | [4] | [5] | [6] | [7] | [8] | [9] | [10] | [11] | [12] | CD40, CD40 (gene 958) | [13] | [14] | [15] | [16] | [17]
